Screening results: PubChem, National Center for Advancing Translational Sciences (NCATS)
TDP1 cell noCPT = qHTS for Inhibitors of human tyrosyl-DNA phosphodiesterase 1 (TDP1): qHTS in cells in absence of CPT; Potency, µM (doses to about 46.2 µM), without a hit: at the top dose activity change, negative = growth inhibition, hits mostly inhibitors; DT40 Tdp1-/- hTDP1 cells, no CPT, ATP luminescence, 48 h; hit rate 15% among 420,000; AID 686978, 2013; further: nearly all actives have a fitted effect of over 55% in size
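Stably hTDP1-transfected Tdp1-null chicken DT40 cells were treated with library compounds minus camptothecin and grown for at least 48 hr at 37 °C, after which cellular ATP was quantified by luminescence.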
KB-V1 MDR tox = KB-V1 MDR subline cytotoxicity | KB-V1 MDR cells viability, CellTiter-Glo, 72 h | Potency, µM (series often up to 46.1 µM), hits mostly cytotoxic | hit rate 3.4% among 400,000 | AID 1347076; further: nearly all actives have a fitted effect of over 60% in size
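In this primary screen, KB-V1 cells overexpressing P-gp are incubated with library compounds (lowest to highest concentration) for 72 h at 37 degrees C before a luminescent ATP viability read.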
HT1080 IDH1KD tx = kills HT-1080 cells with IDH1 knockdown. HT-1080 IDH1 knockdown viability, ATP luminescence, 48 h. hit rate 2% among 360,000. Potency, µM (titrated, usually from 46.1 µM), for inactives: at the highest dose activity, negative = toxicity, hits mostly cytotoxic;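 further: 0% = DMSO wells and -100% = cell-free medium wells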
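HT-1080-IDH1KD cells (IDH1 knocked down), 750/well in RPMI with 5% FBS, treated with compound 48 h at 37 degrees C. Viability by CellTiter-Glo luminescence, normalised to DMSO and no-cell wells; concentration-response curves classed.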
HT1080NT lethal = kills 2HG-producing HT-1080-NT fibrosarcoma cells; HT-1080-NT fibrosarcoma viability, CellTiter-Glo ATP luminescence, 48 h; Potency, µM (top dose mostly 46.1 µM), for inactives: top-dose activity, negative = less viability, hits mostly cytotoxic; hit rate 1.6% among 360,000; AID 686970;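 further: NT is the 2HG producing partner of a matched IDH1 knockdown line; 0% = DMSO-treated cells and -100% = media-only wells without cells; nearly all actives have a fitted effect of over 55% in size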
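Compounds were tested in concentration-response format on HT-1080-NT cells for 48 hours at 37 degrees C. Cell viability came from CellTiter-Glo luminescence; curves were classified by r2, response magnitude and activity.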
KB-3-1 tox = kills parental KB-3-1 adenocarcinoma cells; Potency, µM (highest dose often 46.1 µM), usual class: cytotoxic; hit rate 1.4% among 400,000; AID 1347075; KB-3-1 viability, CellTiter-Glo ATP luminescence, 72 h; further: nearly all actives have a fitted effect of over 60% in size
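KB-3-1 cells, DMEM (no phenol red) + 10% FBS; compound by pin transfer, 72 h, 37 °C. Readout: CellTiter-Glo luminescence after 10 min. Data normalized, curve-fitted.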
DT40 TDP1 CPT = growth inhibition of DT40 Tdp1-/-;hTDP1 cells with camptothecin (screen for TDP1 inhibitors) | hit rate 12% among 420,000 | chicken DT40 Tdp1-/-;hTDP1 cells + 20 nM CPT, ATP luminescence, 48 h | AID 686979 | Potency, µM (titrated, usually from 46.2 µM), without a hit: at the highest dose activity change, negative = growth inhibition, most hits filed as inhibitors; further: nearly all actives have a fitted effect of over 55% in size
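Chicken DT40 Tdp1-/- cells stably complemented with human TDP1 were seeded at 400 cells/well in medium containing 20 nM camptothecin, exposed to pin-transferred compounds, and grown at 37 °C for at least 48 hr. Viability was read as ATP luminescence.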
Numbers without * were called inactive; i = inactive; u = inconclusive; x = not tested or not shown; [ ] = dose if it differs, or a comment. An excerpt weighted towards active compounds, which were near 19% of everything screened. The call rests on the fitted dose curve; in most records, active means well fitted curve in the direction sought with a large enough effect; inconclusive means small, poorly fitted or top-dose-only effect, or another doubt; inactive means no such curve, though single readings can be large; an effect the other way counts as inactive or inconclusive. Unless noted, on the % scale 0 is the no-effect control and ±100 the full control effect; potency means the concentration at half of the fitted maximal effect.

SMILES | TDP1 cell noCPT | KB-V1 MDR tox | HT1080 IDH1KD tx | HT1080NT lethal | KB-3-1 tox | DT40 TDP1 CPT
CCc1cc[n+](CC(=O)c2ccc(F)cc2)cc1C(=O)O | -4% | i | x | x | i | -21%
Cc1nc2cc(NC(=O)[C@@H]3C[C@@H](Sc4ccccn4)CN3Cc3ccccc3)ccc2s1 | -10% | x | x | x | x | 5%[9.04 µM]
CCCCCC1CC(=O)N(Cc2ccccc2)C(=O)N1 (stereo not drawn) | u | i | 0% | 2% | i | -6%
COc1cccc(-c2sc3ccc(OC)cc3c2-c2ccc(OC)cc2F)c1 | -18% | i | 8% | -2% | u | -9%
Cc1cccc(C)c1-n1c(C)cc(/C=N\Nc2ccc([N+](=O)[O-])cn2)c1C | 15µM* | i | -18% | -4% | i | u
O=S(=O)(Nc1ccc(C(O)(C(F)(F)F)C(F)(F)F)cc1)c1ccc(Cl)c2nonc12 | 15µM* | u | 15µM* | 21µM* | u | 13µM*
CCCOc1ccc(OCCN2CCCC(C)C2)cc1 (stereo not drawn) | -13% | i | -6% | -4% | i | -18%
CCCCc1cc(=O)oc2cc(C)cc(OCC(=O)NCc3ccccn3)c12 | u | i | -5% | -3% | u | u
O=C(NCc1ccncc1)C(=O)NCC1OCCN1S(=O)(=O)c1cc(F)ccc1F (stereo not drawn) | -12% | i | 7% | 1% | i | -13%
Cc1nc(-c2cccc(S(=O)(=O)N3CCCC(C)C3)c2)cs1 (stereo not drawn) | u | i | -7% | -4% | i | 15µM*
O=C(CNC(=O)C1CCCCC1)Nc1cc(Cl)ccc1Cl | -24% | 21µM* | 0% | -10% | i | -6%
CCOc1ccc(-n2c(COc3ccc(C)cc3)nnc2SCC(N)=O)cc1 | -14% | i | 2% | -2% | i | -14%
COc1ccc(NC(=O)c2ccc3c(c2)sc2nc(-c4ccc(OC)cc4)cn23)cc1 | -4% | x | x | x | x | -5%
C/C(=N\Nc1ccc2nncn2n1)c1ccccn1 | 4.6µM* | i | u | u | u | 2.3µM*
COc1ccc2[nH]c3c(c2c1)CCN1C(=O)N([C@@H](C)C(=O)NC2CCCC2)C(=O)[C@]31C | u | i | 10% | 7% | i | 12µM*
COC(=O)CNC(=O)Nc1cc(C(=O)NCc2ccc(C)cc2)ccc1N1CCCC1 | -21% | u | x | x | i | 2%
CCOC(=O)C1CCN(C(c2cc3c(C)ccc(C)c3[nH]c2=O)c2nnnn2C2CCCCC2)CC1 (stereo not drawn) | u | u | 0% | 9% | i | 28µM*
O=C(C1CCCCN1S(=O)(=O)c1ccccc1)N1CCN(C(c2ccccc2)c2ccccc2)CC1 (stereo not drawn) | 21µM* | i | -20% | -1%[9.24 µM] | i | 23µM*
CCc1ccc(C(CNC(=O)c2ccc3c(=O)n(-c4ccccc4F)c(=S)[nH]c3c2)N(C)C)cc1 (stereo not drawn) | 23µM* | i | 33µM* | u | i | u
COCCS(=O)(=O)N(Cc1ccc(Br)cc1)[C@@H](C)C(=O)OC | -27% | i | -3% | -1% | i | -17%
O=C1C(Cc2ccccc2)C(c2ccccc2)N1c1ccccc1 (stereo not drawn) | u | 18µM* | -6% | -15% | 21µM* | u
COc1ccc(CC(=O)Nc2nc(-c3cccnc3)cs2)cc1 | 26µM* | i | 2% | 3% | i | u
COc1ccc(C=O)c(-c2c(CCO)sc3ccccc23)c1 | u | i | -1% | 1% | i | u
COc1cc2c(cc1OC)C(c1ccccc1)N(C(=O)CCl)CC2 (stereo not drawn) | 2.9µM* | 9.2µM* | u | u | 4.1µM* | 3.3µM*
C=CCn1c(Oc2cc(C)ccc2C)nc2c1c(=O)n(C)c(=O)n2C | 16µM* | u | 1% | u | i | 15µM*
SMILES | TDP1 cell noCPT | KB-V1 MDR tox | HT1080 IDH1KD tx | HT1080NT lethal | KB-3-1 tox | DT40 TDP1 CPT
O=C(/C=C/c1ccccc1[N+](=O)[O-])OCC(=O)N1CCN(c2ccccc2)CC1 | u | u | 3% | 6% | u | 21µM*
COc1ccc(CN2CC(=O)N(c3ccc(C)cc3)C2=S)cc1OC | u | i | -8% | -6% | i | 0%
CCSc1nc2c([nH]c3ccccc32)c(=O)n1C | -22% | i | 23% | 13% | i | -4%
O=S(=O)(Nc1cccc(S(=O)(=O)N2CCOCC2)c1)c1cccs1 | -2% | i | 7% | 12% | i | 5%
CN1C(=O)[C@H]2[C@@H](c3ccc(C(F)(F)F)cc3)N[C@]3(CCCN(Cc4ccc(Br)cc4)C3=O)[C@H]2C1=O | 16µM* | i | 12% | 15% | i | 15µM*
C=CCn1cc(/C=C/c2cc[n+](C)cc2)c2ccccc21 | 0.58µM* | i | u | u | 4.1µM* | 0.73µM*
O=C(Cn1c(C(=O)N2CCN(C3CCCC3)CC2)cc2sccc21)c1ccccc1 | u | i | -25% | -20% | i | 18µM*
Cc1ccc(NC(=O)N2CCc3ccccc3C2)c(C)c1 | -1% | i | 5% | 0% | i | 7%
Cc1cccc(NC2=C(NCCO)C(=O)c3ccccc3C2=O)c1 | 21µM* | i | -29% | u | u | 16µM*
COC(=O)c1cccnc1-n1c(=O)c2cccnc2n(Cc2cccc([N+](=O)[O-])c2)c1=O | 12µM* | i | 7% | -10% | i | u
CCC(c1nnnn1-c1ccc2c(c1)OCCO2)N1CCN(CCN2CCOCC2)CC1 (stereo not drawn) | 7% | i | 6% | 2% | i | -7%
CCOc1cc(/C=C/C(=O)NCCc2ccc(S(N)(=O)=O)cc2)ccc1OCC(C)C | 8.2µM* | i | -10% | -16% | i | 13µM*
CC(=O)c1cc(NC(=O)c2ccc(C)cc2)c(=O)oc1/C=C/N(C)C | -24% | u | -1% | -3% | i | -15%
CCc1nn(CC(=O)NCCN(CC(C)C)CC(C)C)c(=O)c2cc3sc(C)cc3n12 | 21µM* | x | x | x | x | 15µM*
N#Cc1cc2c(=O)n3ccccc3nc2n(-c2nnc(SCc3ccc(F)cc3)s2)c1=O | -23% | i | x | x | i | -18%
COc1ccc(/C=N/NC(=O)c2cc(-c3cccn3C)n[nH]2)cc1OC | 18µM* | i | 10% | 11% | i | u
Cc1cc(C(=O)N2CCN(c3cccc(C)c3C)CC2)c2c(C)nn(-c3ccccc3)c2n1 | 7.3µM* | i | x | x | u | u
